Data published in the supplement of paper PMC6555819.

test system: PPARg DBDmut IVT, anti-PPARg (DBD mutation: PPARg1 K132A/R137A, NR concentration 270 nM); assay: PBM binding z-score (relative to random genomic background probes); higher = stronger binding; sequences stand for … in GC…GCGATTGACAGCGTAGAATGAAGG
How it was run: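 Custom Agilent 4×180K protein-binding microarrays carried double-stranded probes, each with a 34-nt variable region. These regions held direct-repeat seeds, single-nucleotide variants, half-site ablations and random human genomic background sequences. Ligand-free nuclear receptor dimers were incubated on the arrays for 1 h, antibodies against each partner (one per run) detected binding, and scanned fluorescence was regression-normalized. Binding z-scores take the random background probes as reference.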

With AGAATCAGGTTATTAAGATCAGGGAATTGCGGTC as the sequence, how does the PBM binding z-score read?
The PBM binding z-score was 0.854.

With TCGAGTAGGTTAGGGGTATTCAGAATGGCGTCGA as the sequence, how does the PBM binding z-score read?
The PBM binding z-score was 0.6.

With CCTACTGGGCCCTTCAGAGGTCATTGATCATATG as the sequence, how does the PBM binding z-score read?
The PBM binding z-score was -0.628.

With GAGACTGGGGCAAAGCAGGTTACCATAAGGTTGG as the sequence, how does the PBM binding z-score read?
The PBM binding z-score was 0.122.

CCCACTGGGCCACGAAAGGTCATTGATTCAGTGA was tested. Which PBM binding z-score did it give?
The PBM binding z-score was 0.623.

Which PBM binding z-score does the source give for CCAGACAGGTGAGAAGGTCACTCAGCCTCGATTA here?
The PBM binding z-score was -1.25.

With ATCGAAAGCTCGTGAGGTGAGTATACAGAAAGGC as the sequence, how does the PBM binding z-score read?
The PBM binding z-score was 0.0739.

How did the PBM binding z-score turn out when TCTAGTTGGTCAAAGGTCACACATTCGAAATGCG was run?
The PBM binding z-score was 1.94.

How did the PBM binding z-score turn out when TAGCGTAGGTCAGATCGGGCCAGTATACGCTATA was run?
The PBM binding z-score was -0.912.

Which PBM binding z-score does the source give for TCTGGTAGATCAAAGGTTAAGAAAGCCGAAGCCT here?
Its PBM binding z-score is 0.322.

Which PBM binding z-score does the source give for CGTCCAAGGTCAAGGTCAGTCAAAGAGACTCGAA here?
Its PBM binding z-score is -0.095.

TCATATAGGTAAAGGTGAAAGTCGAACGATATGA was tested. Which PBM binding z-score did it give?
The PBM binding z-score was 1.2.

With ACAGACAGGTGAGTGAAGGCAACTCAGCTGGACG as the sequence, how does the PBM binding z-score read?
Its PBM binding z-score is -0.0836.

Which PBM binding z-score does the source give for AGAATGAGGTTATTAAGCTCAGGGAATTGCGGTC here?
Its PBM binding z-score is 0.126.

How did the PBM binding z-score turn out when CGTCCAAGGTAAGCAGGTCAGTGAAAGCGACGTG was run?
Its PBM binding z-score is -0.894.

With ACTAGTTTGTCAGCTGAGGTCACACACAATTCGG as the sequence, how does the PBM binding z-score read?
Its PBM binding z-score is 1.54.

Which PBM binding z-score does the source give for TCTTGTAGATCAGCAGGTTCAGAAAGCTGGCCAA here?
Its PBM binding z-score is -0.791.

With ACAGACAGGTGAGTGAAGGAAACTCAGCTGGACG as the sequence, how does the PBM binding z-score read?
Its PBM binding z-score is -1.04.

With TCTTGTAGATCAAAAGAGGTTAAGAAAGTGCGCT as the sequence, how does the PBM binding z-score read?
The PBM binding z-score was 0.122.

With TTACCGAGGTGAAGGTCGTTGATCCCTCTGTAGA as the sequence, how does the PBM binding z-score read?
The PBM binding z-score was 0.34.

With CCGAGTAGGTTATGAGGCATTCAGGCAACGGTGA as the sequence, how does the PBM binding z-score read?
The PBM binding z-score was -0.318.

With CGAACTAGGTCATGCAGGACAGTGAATACATTGA as the sequence, how does the PBM binding z-score read?
The PBM binding z-score was 1.2.

How did the PBM binding z-score turn out when CGTCCAAGGTGAGAGAGGTCAGTGAATGCCGAGT was run?
The PBM binding z-score was -1.25.

How did the PBM binding z-score turn out when ACACGGAGGACAAAGGTCAGAGCTACGCCAGTGA was run?
Its PBM binding z-score is -0.253.

With AGTCAAAGTTCGTCTAGGTAACGTAAGATATGCT as the sequence, how does the PBM binding z-score read?
The PBM binding z-score was 0.773.

AAAACAGGGTCACTAGGCCAGAGTAGGTACGAAT was tested. Which PBM binding z-score did it give?
Its PBM binding z-score is 1.25.

With ACAGACAGGTGAGTGAAGGTAATTCAGCTGGACG as the sequence, how does the PBM binding z-score read?
Its PBM binding z-score is -0.584.

Which PBM binding z-score does the source give for ATCTCTAGGTAACCAAGTTCAATGAATGCCGAAC here?
The PBM binding z-score was 1.22.

With GGAACGAGGGCAAGTTGATAGCGGAGTTTGATGG as the sequence, how does the PBM binding z-score read?
Its PBM binding z-score is -0.677.

For ACCATTAGTTGAGACGAGGGCAACCGATAGGTTG, which PBM binding z-score is on record?
The PBM binding z-score was -0.276.

How did the PBM binding z-score turn out when ATATGTAGGTTATCGGTTCATTCAGTTTGCGCAT was run?
Its PBM binding z-score is 4.75.

AGAATGAGGTTAAGAACAGGGAAACAGAATACAT was tested. Which PBM binding z-score did it give?
Its PBM binding z-score is 0.955.

TCTCGGAGGCCACGAAAGGTCAGAGCTCGACATC was tested. Which PBM binding z-score did it give?
The PBM binding z-score was -0.0793.

How did the PBM binding z-score turn out when TCTAGTTGGTCAAAGGTCATACACTCGAAATGCG was run?
The PBM binding z-score was 2.27.

Which PBM binding z-score does the source give for CTAACTAGGTCAAGGACAGTGAATCTCCGCACGC here?
The PBM binding z-score was 1.42.

Which PBM binding z-score does the source give for TTGCCTAGGTCAGATCGGGCCAGTATACGCTATA here?
Its PBM binding z-score is -1.18.

For ACTACTTGGTCAGCTGAGGTCACACACAATTCGG, which PBM binding z-score is on record?
The PBM binding z-score was 1.36.

With CGTCCAAGGTCAGCAAGTCAGTGAAAGCGACGTG as the sequence, how does the PBM binding z-score read?
Its PBM binding z-score is -1.02.

How did the PBM binding z-score turn out when CCTTTCGGGTCACGAGGTTATAGCACGACGAGCG was run?
The PBM binding z-score was 2.42.

For CGTCAAAATTCAACTAAGGTAACGTAAAGCACGC, which PBM binding z-score is on record?
The PBM binding z-score was 1.22.
